Laboratory results taken from the supplement of paper PMC12350171.
Counter-ions that a name gives are not always drawn. A number with no mark means an inactive call.

Assays:
Conditions in all cases: 20 µM
[1] = test system: Salmonella enterica typhimurium; assay: growth AUC normalised to DMSO control (fraction of control); higher = less growth inhibition, active = hit call of the paper
Procedure, shortened: (§1)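 For the AUC endpoint, growth curves were integrated by the trapezoidal rule up to the exponential-to-stationary transition and normalised to DMSO controls on the same plate. The curves came from OD578 readings taken hourly for 24 h, in three biological replicates. Pathogens had been passaged anaerobically twice and inoculated at an OD578 of 0.01 into pre-reduced mGAM plates carrying 20 μM compound and 1% DMSO, sealed with breathable membranes. Medium for Haemophilus parainfluenzae also contained hemin and NAD.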

Shigella flexneri = assay: as above
Procedure, shortened: as §1

Vibrio cholerae = assay: as above
Procedure, shortened: as §1

[2] = test system: Yersinia pseudotuberculosis; assay: as above
Procedure, shortened: as §1

P. vulgatus RND KO = assay: growth AUC normalised to DMSO control (median) (fraction of control); higher = less growth inhibition, active = hit call of the paper
Procedure, shortened: (§2)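 Strains were passaged twice overnight without oxygen, then grown in mGAM in 96-well plates with each approved-drug library compound at 20 μM and 1% DMSO, starting at OD578 0.01. OD578 was read hourly for 24 h inside an anaerobic incubator. Curves were truncated at entry into stationary phase, and the trapezoidal-rule area under the curve was normalised to same-plate vehicle wells. The value is the median across three biological replicates.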

P. vulgatus WT = assay: as above
Procedure, shortened: as §2

[3] = test system: S. enterica typhimurium WT; assay: as above
Procedure, shortened: as §2

[4] = test system: S. enterica typhimurium tolC KO; assay: as above
Procedure, shortened: as §2
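Wherever growth AUC normalised to DMSO control (median) is given: active when median AUC fell below 0.1.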

SMILES	growth AUC normalised to DMSO control [1]	growth AUC normalised to DMSO control (Shigella flexneri)	growth AUC normalised to DMSO control (Vibrio cholerae)	growth AUC normalised to DMSO control [2]	growth AUC normalised to DMSO control (P. vulgatus RND KO)	growth AUC normalised to DMSO control (P. vulgatus WT)	growth AUC normalised to DMSO control [3]	growth AUC normalised to DMSO control [4]
O=C(O)Cc1sc(-c2ccccc2)nc1-c1ccc(Cl)cc1 [Fentiazac]	0.993	1.03	1	1.02	0.896	0.947	1	0.98
O=C(O)c1ccccc1Nc1cccc(C(F)(F)F)c1 [Flufenamic acid]	0.992	0.963	0.906	0.981	0.833	0.849	1.01	0.968
CO[C@@]1(NC(=O)CSCC#N)C(=O)N2C(C(=O)O)=C(CSc3nnnn3C)CS[C@@H]21 [Cefmetazole sodium salt]	0.00445 (active)	0.0256 (active)	0.337 (active)	0.139 (active)	0.0391 (active)	0.03 (active)	0.00692 (active)	0.00805 (active)
CCN(CC)CCNC(=O)c1cc(Cl)c(N)cc1OC [Metoclopramide monohydrochloride]	0.994	0.978	0.989	0.993	0.977	0.971	1	1
COc1ccc2c3c1O[C@H]1C[C@@H](O)C=C[C@@]31CCN(C)C2 [Galanthamine hydrobromide]	0.995	0.95	0.986	1.02	0.998	1	1	0.995
Cc1ccc(C)c(OCCCC(C)(C)C(=O)O)c1 [Gemfibrozil]	0.997	0.972	0.983	1	0.969	0.972	1	0.977
CC(=O)NC[C@H]1CN(c2ccc(N3CCOCC3)c(F)c2)C(=O)O1 [Linezolid]	0.885 (active)	0.806 (active)	0.0187 (active)	0.916	0.00951 (active)	0.011 (active)	0.918	0.223
Nc1ccn([C@@H]2O[C@H](CO)[C@@H](O)[C@@H]2O)c(=O)n1 [Cytarabine]	1	0.998	1	0.986	0.993	0.989	0.998	0.997
CC(=O)O[C@H]1C(=O)[C@@]2(C)[C@H]([C@H](OC(=O)c3ccccc3)[C@]3(O)C[C@H](OC(=O)[C@H](O)[C@@H](NC(=O)c4ccccc4)c4ccccc4)C(C)=C1C3(C)C)[C@]1(OC(C)=O)CO[C@@H]1C[C@@H]2O [Paclitaxel]	1.02	1.01	1.02	0.998	0.881	0.8	1.01	1.02
CCCCNc1ccc(C(=O)OCCOCCOCCOCCOCCOCCOCCOCCOCCOC)cc1 [Benzonatate]	1.01	0.993	0.996	0.989	1.01	0.954	1	1
C[C@@H]1CN(c2c(F)c(N)c3c(=O)c(C(=O)O)cn(C4CC4)c3c2F)C[C@H](C)N1 [Sparfloxacin]	0.00775 (active)	0.047 (active)	0.0469 (active)	0.0357 (active)	0.0205 (active)	0.0159 (active)	0.0129 (active)	0.00501 (active)
C[C@@](Cc1ccc(O)c(O)c1)(NN)C(=O)O [Carbidopa]	0.994	0.948	0.996	0.972	0.99	0.993	1	1.01
C=C1c2c(Cl)ccc(O)c2C(O)=C2C(=O)[C@]3(O)C(O)=C(C(N)=O)C(=O)[C@@H](N(C)C)[C@@H]3[C@@H](O)[C@H]12.O=C(O)c1cc(S(=O)(=O)O)ccc1O [Meclocycline sulfosalicylate]	0.00503 (active)	0.015 (active)	0.0396 (active)	0.0398 (active)	0.0142 (active)	0.022 (active)	0.0103 (active)	0.00967 (active)
CS(=O)(=O)c1ccc(C2=C(c3ccccc3)C(=O)OC2)cc1 [Rofecoxib]	1.01	0.99	1.02	0.995	1	1.03	1	0.98
CC(=O)Oc1ccccc1C(=O)O [Acetylsalicylic acid]	1.04	1.04	1.09	1.02	1.01	1.01	1.01	1.01
Cc1ncc([N+](=O)[O-])n1CC(O)CCl (configuration not stated) [Ornidazole]	0.995	0.987	1.01	0.964	0.0124 (active)	0.00943 (active)	0.99	0.99
Clc1ccc2nsnc2c1NC1=NCCN1 [Tizanidine hydrochloride]	0.977	0.988	0.993	1	0.992	1	1.01	0.998
CCCN(CCC)CCc1cccc2c1CC(=O)N2 [Ropinirole hydrochloride]	0.997	1.02	0.976	0.985	1.03	1.04	1	0.988
Cn1cnc([N+](=O)[O-])c1Sc1ncnc2[nH]cnc12 [Azathioprine]	1	0.992	1.01	1.01	0.955	0.92	1.02	0.998
NC(=O)N1c2ccccc2CC(=O)c2ccccc21 [Oxcarbazepine]	0.971	0.952	0.981	0.992	0.989	0.995	0.999	1
Cc1cc(C(C)(C)C)cc(C)c1CC1=NCCN1 [Xylometazoline hydrochloride]	1.03	0.999	0.999	0.989	1.02	1.02	0.995	0.989
O=C1CN(/N=C/c2ccc(-c3ccc([N+](=O)[O-])cc3)o2)C(=O)N1 [Dantrolene sodium salt]	1.04	0.97	0.948	0.986	1.04	1.03	1.02	0.825
CC(C)NNC(=O)c1ccncc1 [Iproniazide phosphate]	1.01	1	0.997	1.02	1.02	1.03	1.02	0.992
Cc1cn([C@H]2C=C[C@@H](CO)O2)c(=O)[nH]c1=O [Stavudine]	1.01	1.03	1.03	0.992	1	1.05	1.03	1.02
CC1(C)O[C@@H]2[C@@H](CO[C@@]3(COS(N)(=O)=O)OC(C)(C)O[C@@H]23)O1 [Topiramate]	0.985	1.02	1.02	1.01	0.961	0.967	0.996	0.992
CC(C)(CO)[C@@H](O)C(=O)NCCCO [(D)-Panthenol]	0.999	1.02	0.998	0.99	0.995	0.979	1	1
Cc1ccc2c(c1)c1c3n2CCNC3CCC1 (configuration not stated) [Pirlindole mesylate]	0.988	0.999	0.993	0.964	1.02	1.03	0.998	0.992
Clc1ccc(COC(Cn2ccnc2)c2ccc(Cl)cc2Cl)cc1 (configuration not stated) [Econazole nitrate]	0.977	0.987	0.962	1.01	0.899	0.902	1	0.912
CC(=O)[C@@]1(O)CC[C@H]2[C@@H]3C[C@H](C)C4=CC(=O)C=C[C@]4(C)[C@@]3(F)[C@@H](O)C[C@@]21C [Fluorometholone]	1.01	1.03	1.05	1	1	1.01	1	0.987
